Screening data (PubChem BioAssay)
The list is not random: actives were taken first. Their share in the collection is about 4.8%.
Calb FLC = affects C. albicans growth with fluconazole | C. albicans CaCi-2 (fluconazole-resistant clinical isolate) + fluconazole, Alamar Blue growth, 48 h | growth inhibition, % (concentration not given with the values) | actives 0.57% (n = 300,000) | AID 1979;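 active = growth inhibition above about 58% in most replicates, limit read from the data, passing the limit was not always enough; inconclusive = exactly half the replicates above a set limit; inactive = most replicates below a set limit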;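 also: all wells also contain fluconazole at 8 µg/ml as a sub-toxic cotreatment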
Mdm2-MdmX inh = inhibitors of human Mdm2/MdmX interaction. SaOS-2 split-luciferase Mdm2/MdmX complementation, luminescence. inhibition, % at 8 µM. actives 3% (n = 330,000). AID 485346;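 active = inhibition of at least 50% at 8 µM in the primary screen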
Target sequence (O15151 whole entry, looked up): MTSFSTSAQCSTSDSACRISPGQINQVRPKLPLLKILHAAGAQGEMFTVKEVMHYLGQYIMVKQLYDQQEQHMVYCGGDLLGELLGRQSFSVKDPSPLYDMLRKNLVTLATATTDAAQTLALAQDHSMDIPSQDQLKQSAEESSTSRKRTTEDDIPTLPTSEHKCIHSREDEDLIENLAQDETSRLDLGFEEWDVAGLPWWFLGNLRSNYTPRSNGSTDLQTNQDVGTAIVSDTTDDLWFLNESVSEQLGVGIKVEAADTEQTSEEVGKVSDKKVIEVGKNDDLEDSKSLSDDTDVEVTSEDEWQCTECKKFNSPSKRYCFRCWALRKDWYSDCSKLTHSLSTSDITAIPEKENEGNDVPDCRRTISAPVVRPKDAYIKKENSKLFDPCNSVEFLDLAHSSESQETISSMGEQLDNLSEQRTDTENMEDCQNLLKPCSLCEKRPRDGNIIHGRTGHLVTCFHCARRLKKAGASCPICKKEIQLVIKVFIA
Target sequence (Q00987 whole entry, looked up): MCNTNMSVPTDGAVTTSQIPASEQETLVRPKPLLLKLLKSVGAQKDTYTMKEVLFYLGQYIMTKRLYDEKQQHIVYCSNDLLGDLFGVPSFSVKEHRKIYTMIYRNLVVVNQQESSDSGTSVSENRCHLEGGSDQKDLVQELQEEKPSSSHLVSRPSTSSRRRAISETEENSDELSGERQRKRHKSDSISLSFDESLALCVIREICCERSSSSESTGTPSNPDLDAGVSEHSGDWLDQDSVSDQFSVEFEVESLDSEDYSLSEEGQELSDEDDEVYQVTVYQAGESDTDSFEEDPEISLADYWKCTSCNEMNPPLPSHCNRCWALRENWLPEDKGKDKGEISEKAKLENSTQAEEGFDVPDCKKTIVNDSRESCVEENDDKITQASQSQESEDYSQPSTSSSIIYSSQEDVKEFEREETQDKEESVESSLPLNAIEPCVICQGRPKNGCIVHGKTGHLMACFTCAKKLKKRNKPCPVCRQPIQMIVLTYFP
CSC inhib = cancer stem cell inhibition; cancer stem cell-like cells viability, luminescence; inhibition, % at 7.5 µM; actives 1.1% (n = 300,000); AID 2717; in the data active = inhibition above about 75%; inconclusive = no clear call, values can overlap the other calls; tested in HMLE shEcad cells
Beta cell apopt = beta cell apoptosis inhibition; INS-1E cytokine-induced death, ATP luminescence, 48 h; percent of positive-control rescue, neutral wells zero; protection from apoptosis, % (test concentration not listed); actives 0.8% (n = 300,000); AID 435005;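 active = Every replicate reaches about 75%, or at least half do and their mean reaches it too, limit read from the data; inconclusive = At least half of replicates reach the limit but their mean does not; inactive = Under half of replicates reach the limit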;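 also: higher means more ATP so stronger rescue from cytokine killing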
MPTP block = permeability transition pore inhibition; inhibition, % at 10 µM; actives 1.4% (n = 360,000); AID 602449; isolated mouse mitochondria, Ca2+ swelling absorbance, 30 min;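 active = inhibition of 50% or more, scaled per plate between neutral and stimulator controls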
Mdm2 MdmX conf = confirmation of human Mdm2/MdmX interaction inhibitors | actives 55% (n = 10,000) | AID 489028 | inhibition, % at 8 µM | Mdm2-MdmX binding, luminescent assay | shares compounds with Mdm2-MdmX inh; in the data active = inhibition above about 40%
Full FLuc ctr = inhibits full-length luciferase, flagging false Mdm2/MdmX hits | shares compounds with Mdm2-MdmX inh | SaOS-2 full-length luciferase counterscreen, luminescence | inhibition, % at 8 µM | actives 77% (n = 6,200);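 active = mean inhibition at 8 µM reaching about 37%, which flags the compound as non-specific, limit read from the data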;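 also: p53-null SaOS-2 cells with luciferase driven by a doxycycline-inducible promoter; compound on cells about two nights before reading with doxycycline added after day one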
Numbers stand for hits; n = inactive; u = inconclusive; x = no result shown; + = active, no number.

SMILES	Calb FLC	Mdm2-MdmX inh	CSC inhib	Beta cell apopt	MPTP block	Mdm2 MdmX conf	others
O=C(NCC(O)c1ccccc1)c1ccc(Cl)c(S(=O)(=O)N2CCCCC2)c1 (stereo unspecified)	n	n	n	x	n	x
O=C(COc1ccccc1[N+](=O)[O-])OCC(=O)c1ccc(Br)s1	x	n	n	n	n	x
COc1cc(/C=C2\SC(N)=NC2=O)ccc1OCC(=O)Nc1ccc(C)cc1	n	57	n	n	n	n
COc1ccc(OC)c(/C=C/C(=O)N2C(=O)c3cccc(N)c3C2=O)c1	n	63	n	n	n	48	Full FLuc ctr=n
O=C1NC[C@H](CCCCN2C[C@H](Cc3ccccc3)N(CCC3CCCCC3)C(=O)C2=O)N(CCc2ccccc2)C1=O	x	x	x	x	n	x
O=C(OCc1cc(=O)n2ccsc2n1)C1(c2ccccc2)CC1	x	x	x	x	n	x
CC(C)c1ccc(OCC(=O)NNC(=S)NC(=O)c2ccco2)c(Br)c1	n	50.4	n	n	n	42.8	Full FLuc ctr=71.1
CCOc1ccc(C(=O)NC(=S)Nc2ccc(NC(=O)c3ccco3)cc2)cc1[N+](=O)[O-]	n	n	n	n	n	x
O=C1NC[C@H](CCCCN2C[C@H](Cc3ccc(O)cc3)N(CC3CCCCC3)C(=O)C2=O)N(CC2CCCCC2)C1=O	x	x	x	x	n	x
CCn1cc(CN2CCC(C(=O)Nc3cccc(-c4cccc(F)c4)c3)CC2)cn1	n	n	n	n	n	x
O=C(O)c1ccccc1C(=O)Nc1ccc(-n2ccc(C(F)(F)F)n2)cc1	n	n	n	n	n	x
Cc1nn2c(nc(N3CCCCC3)c3ccccc32)c1C=O	n	n	n	n	n	x
CCCCNC(=O)C(NC(=O)c1cccc(C(F)(F)F)c1)C(=O)c1ccccc1 (stereo unspecified)	x	x	x	x	n	x
CC(C)CN1C(=O)CSCC1(C)C(=O)NCc1ccccc1 (stereo unspecified)	x	x	x	x	n	x
CCNC(=O)C1(C)CCCN1C(=O)c1c(F)cccc1F (stereo unspecified)	x	x	x	x	n	x
COc1cc(NC(=O)c2cc3cccc(OC)c3o2)cc(C(=O)Nc2cccc(C(F)(F)F)c2)c1	n	59	n	n	n	56	Full FLuc ctr=41
COc1cc(/C=C2/SC(=S)N(CCC(=O)Nc3ccc(C(=O)O)cc3)C2=O)cc(OC)c1OC	n	n	n	n	n	x
CCc1cc(=O)n2[nH]c(-c3ccccc3)c(-c3ccccc3)c2n1	n	58	n	n	n	45	Full FLuc ctr=52
CCCNC(=O)c1cc(C2CCCN(C(=O)C3CCCCC3)C2)on1 (stereo unspecified)	x	x	x	x	n	x
COc1cc(NC(=O)c2cccc([N+](=O)[O-])c2)ccc1NC(=O)c1cc2ccccc2o1	n	81.4	n	n	n	n	Full FLuc ctr=87.8
O=C(Nc1ccc(F)c(Cl)c1)c1cc(C2CCCCN2C(=O)CCc2ccccc2)on1 (stereo unspecified)	x	x	x	x	n	x
COc1ccc(C2CC(c3cccc(C(F)(F)F)c3)=NN2c2ccc(S(N)(=O)=O)cc2)cc1 (stereo unspecified)	x	87	x	x	n	n
CCOc1ccc(C(=O)N/N=C(\c2ccccc2)c2ccccn2)cc1	n	71	n	97	n	87	Full FLuc ctr=n
COc1ccccc1-c1cccc(-c2nc(C(=O)N3CCCCC3)cc3c2[C@@H](CCO)N(S(=O)C(C)(C)C)C3)c1 (stereo partly specified)	x	x	x	x	n	x
O=S(=O)(c1cccc2cccnc12)N1CCCCC1	n	n	n	x	n	x
SMILES	Calb FLC	Mdm2-MdmX inh	CSC inhib	Beta cell apopt	MPTP block	Mdm2 MdmX conf	others
CCOc1ccc(C(C(=O)NCC2CCCO2)N(Cc2cccnc2)C(=O)c2snc(C(N)=O)c2N)cc1 (stereo unspecified)	n	n	x	x	n	x
CC(C)CN(C(=O)COC(=O)/C=C/c1ccc(Cl)c(Cl)c1)c1c(N)n(Cc2ccccc2)c(=O)[nH]c1=O	x	92	x	x	n	n
COC(=O)[C@@]12C[C@@H](CC(=O)NCc3cccc(C(F)(F)F)c3)C(=O)N(Cc3cccc4ccccc34)C1=CCC(C)(C)C2	x	x	x	x	n	x
CC(C)CN1C(=O)CN(S(C)(=O)=O)CC1(C)C(=O)NC(C)C (stereo unspecified)	x	x	x	x	n	x
COc1ccc(NC(=O)Nc2cnccn2)cc1	n	n	n	n	n	x
O=[N+]([O-])c1cccc(/C=N/Nc2nc(N3CCOCC3)nc(N3CCOCC3)n2)c1	n	n	n	n	n	x
O=C(NCc1ccco1)c1cc(-c2ccccc2)nc2ccccc12	n	n	n	n	n	x
CCc1ccc(NC(=O)COc2ccc(/C=C(/C#N)c3nc4ccccc4[nH]3)cc2OC)cc1	n	100.4	n	x	n	81.2	Full FLuc ctr=52.7
CC1(C)Oc2ccc3ccc(=O)oc3c2/C(=C/Nc2ccc(O)cc2)C1=O	n	55	n	n	n	n
COc1ccc(/C=C2\Sc3ccc(C(=O)N4CCN(Cc5ccccc5)CC4)cc3N(C)C2=O)cc1OC	n	61	n	n	n	n
CC1=CC2(C)C(C3C(C)=CC2(C)C(=O)C3(C)O)C(C)(O)C1=O (stereo unspecified)	x	x	x	x	n	x
COc1ccc(-c2oc3cc(OC)c(O)c(OC)c3c(=O)c2OC)cc1O	n	64	n	n	n	42	Full FLuc ctr=n
Cc1ccc(NC(=O)c2cc(S(=O)(=O)NCC3CCCO3)ccc2F)cc1 (stereo unspecified)	x	x	x	x	n	x
COc1ccc(CNCCC(c2ccc(OC(C)C)cc2)c2ccccc2OC)cc1 (stereo unspecified)	n	97	103	u	n	54	Full FLuc ctr=68
Cc1cc(C)nc(SCC(=O)Nc2ncc(Cc3ccc(Cl)c(Cl)c3)s2)n1	n	52	n	n	n	n
Cc1ccc(-c2cc3onc(-c4ccccc4)c3c(=O)n2C)cc1	x	73	n	n	n	74	Full FLuc ctr=103
Cc1nnc(Sc2nc3ccccc3o2)c2ccccc12	n	n	n	n	n	x
CC(=O)Nc1cccc(C(=O)/C=C/c2ccc(F)cc2)c1	u	73	n	n	n	n
CCOc1ccccc1C(=O)Nc1cc(C)ccc1NC(=O)c1ccco1	n	n	n	n	n	x
CCc1ccccc1NC(=S)N=Nc1c(O)n(C)c2ccc(S(=O)(=O)N3CCOCC3)cc12	n	51.8	n	x	n	60.5	Full FLuc ctr=52.9
O=c1[nH]cnc2scc(C3COc4ccccc4O3)c12 (stereo unspecified)	n	n	n	n	n	x
COC(=O)[C@@]1(Cc2ccc(F)cc2)[C@H]2c3cc(C(=O)N4CCCC4)n(Cc4cc(F)cc5c4OCOC5)c3C[C@H]2CN1C(=O)c1ccccc1	x	x	x	x	n	x
Cc1ccc(NC(=O)Nc2ccnc(-c3cccnc3)n2)cc1	n	76	n	n	n	71	Full FLuc ctr=68
CC(=O)Nc1cccc(-c2nc3ccccc3n2C(C)C(=O)NC(C)(C)C)c1 (stereo unspecified)	x	x	x	x	n	x
N/C(CCS(=O)(=O)c1ccc(Cl)cc1)=N\OC(=O)c1ccc(Cl)cc1	n	55.1	n	n	n	n
COc1cc(/C=N/NC(=O)c2cccnc2)ccc1OC(=O)c1ccc2c(c1)OCO2	n	n	n	n	n	x
CCCCN(CC)CCNC(=S)Nc1ccc2nc(N3CCN(C)CC3)cc(C)c2c1	n	67	n	n	n	45	Full FLuc ctr=75
Cc1ccc(-c2nc(-c3ccccn3)no2)cc1	n	86	n	n	n	86	Full FLuc ctr=53
CCN1CCN(Cc2ccc(NC(=O)c3cc(NC(=O)N4CCNC4=O)cc(OC)c3)cc2C(F)(F)F)CC1	n	76	n	n	n	50	Full FLuc ctr=68
COc1cccc(-c2cc(C(=O)Nc3ccc(N(C)C(C)=O)cc3)c3cc(Br)ccc3n2)c1	n	61.9	n	n	n	n
